SKN-1 inh = blocks SKN-1 activity in C. elegans; C. elegans VP596 Pgst-4::GFP/RFP ratio, acrylamide-induced, 24 h; inhibition, % at 21.8 µM; 360,000 tested, 0.49% active; AID 624304;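 active = interference check ratio from 0.5 to 1.5 plus GFP to RFP signal ratio inhibition reaching or exceeding a fixed threshold, cut at about 30% in these data, passing the limit was not always enough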
PG9 Ab binder = PG9 antibody binding by small molecule; TR-FRET gp120-PG9 antibody binding; inhibition, % at 6.7 µM; 360,000 tested, 0.43% active; in the data active = inhibition above about 8.5%
PGE2 EP2 inh = inhibitors of human EP2 prostaglandin E2 receptor. P43116. C6 glioma cells expressing human EP2, cAMP TR-FRET; cells stimulated with saturating PGE2. inhibition, % at 25 µM. 260,000 tested, 0.52% active. AID 1422;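 active = percent inhibition above 40 after rounding to a whole number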;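 also: rat C6 glioma host cells with rolipram phosphodiesterase inhibitor present; the protocol text gives 20 µM as final concentration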
Target sequence (P43116 whole entry, looked up): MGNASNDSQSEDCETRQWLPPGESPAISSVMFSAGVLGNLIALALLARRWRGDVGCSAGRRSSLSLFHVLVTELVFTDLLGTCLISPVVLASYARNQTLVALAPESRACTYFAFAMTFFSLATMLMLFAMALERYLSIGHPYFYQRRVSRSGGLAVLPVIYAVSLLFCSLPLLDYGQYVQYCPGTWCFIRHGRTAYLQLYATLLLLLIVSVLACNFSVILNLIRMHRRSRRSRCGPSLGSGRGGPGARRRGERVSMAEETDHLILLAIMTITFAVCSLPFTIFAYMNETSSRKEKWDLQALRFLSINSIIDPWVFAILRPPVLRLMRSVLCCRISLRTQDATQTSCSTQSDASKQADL
RAM inhibit = blocks the yeast RAM network | 190,000 tested, 1.8% active | S. cerevisiae dse1pr::URA3 reporter, 5-FOA growth OD615, 2 d; analog-sensitive cbk1-as2 kinase mutant strain | inhibition, % at 50 µM;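 active = inhibition above a set limit, 3 SD over mean compound inhibition, cut at about 8.4% in these data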;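 also: 0% = DMSO-only wells with no growth and 100% = 10 µM 1-NA-PP1 full growth; inhibition rescues growth on 5-FOA so higher OD means more RAM inhibition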
EP2 mod = EP2 receptor (human) modulation. EP2-expressing cells, cAMP HTRF FRET, PGE2 co-stimulation. 260,000 tested, 0.83% active. P43116. AID 940. induction, % at 25 µM;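 active = compounds whose cAMP rise, as percent of the full-agonist control response, exceeds 60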;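 also: rat C6 glioma line stably carrying human EP2 under a CMV promoter; the protocol text gives 20 µM as final concentration; 100% = response of wells given 1 µM PGE2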
NR1D1 modulator = modulates human Rev-erb alpha binding to DNA | Rev-erbα–FITC-DNA binding, fluorescence polarization, 90 min | activity, % at 10 µM | 370,000 tested, 0.79% active | AID 1259318;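 active = activity above about 14%, limit read from the data; passing the limit was not always enough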;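 also: 0% = DMSO wells with 35 nM protein and 100% = DMSO wells with 750 nM protein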
Numbers without * were called inactive; / = no result shown; ! = not confirmed by another sample. Shown are actives, neighbours in structure and some others; about 2.9% of the full set was active somewhere.

SMILES	SKN-1 inh	PG9 Ab binder	PGE2 EP2 inh	RAM inhibit	EP2 mod	NR1D1 modulator
CC1CCCC(NC(=O)CCCn2c(=S)[nH]c3ccccc3c2=O)C1C (configuration not stated)	0	1	5	9.0*	-15	4
Cc1ncc(-c2ccncc2)c(C2CCCN(C(=O)c3cc(CC(C)C)on3)C2)n1 (configuration not stated)	/	/	/	/	-24	/
OCc1ccncc1.OCc1ccncc1.[Cl][Pt]([Cl])([Cl])[Cl]	/	/	69*	/	-14	/
COC(=O)c1sccc1NC(=O)CSc1cccc(Cl)c1Cl	5	0	/	8.7*	61*	1
CCc1cc2c(=O)c(-c3nc4ccccc4[nH]3)c(CCC(=O)O)oc2cc1O	/	/	1	/	-13	/
CCOC(=O)c1cc(OC(=O)c2ccccc2)n(-c2ccccc2)n1	0	-1	9	2	62*	2
O=[N+]([O-])c1cccc2c1ccc1ncccc12	30	3	/	/	/	8
COc1ccccc1NC(=O)CSc1nnc(-c2ccncc2)o1	40*	-2	3	1	6	2
COc1ccc(CN2CCC(O)(c3ccccc3F)CC2)cc1Cn1nc(C)cc1C	/	/	5	/	-74	/
CC1CCCC(C)N1C(=O)CSc1nnc(COc2cccc3ccccc23)n1C (configuration not stated)	/	/	6	/	-14	/
Cc1cc2cc(CN(Cc3ccccc3)Cc3nnnn3C3CCCC3)c(=O)[nH]c2cc1C	/	/	14	/	71*	/
CCN(CC)c1ccc(C(=S)N2CCN(c3ccccc3)CC2)cc1	32*	-2	18	4	6	-2
COCCNC(=O)c1cn(C[C@H]2CCCN(C(=O)c3cccs3)C2)nn1	/	/	/	/	0	/
OCCN(CCO)c1ccc(C(c2ccccc2Cl)c2ccc(N(CCO)CCO)cc2Cl)c(Cl)c1	36*	/	12	6	-14	/
Cc1nn(C(C)(C)C)c(OC(=O)c2ccco2)c1Sc1ccccc1	-24	2	4	6	38	-5
COc1cc(NS(=O)(=O)c2ccc(N/C=C(\C#N)c3nc4cc(Cl)ccc4o3)cc2)nc(OC)n1	9	0	18	9.1*	-55	-5
Cc1ccc(NC(=S)N(CCO)Cc2cc3cccc(C)c3[nH]c2=O)cc1	/	/	15	/	-11	/
Cc1ccc(C(C(=O)NCC2CCCO2)N(Cc2ccccc2)C(=O)c2ccc(-c3ccccc3)[nH]2)o1 (configuration not stated)	10	-3	6	10*	33	2
CN(C)c1ccc(/C=C2\SC(=S)N(NC(N)=O)C2=O)cc1	/	/	16	/	-13	/
Cc1cccc(C2(c3cccc(C)c3)OC(=O)c3ccccc32)c1	-6	-5	1	9.0*	38	9
COCCNC(=O)C(c1ccc(F)cc1)N(C(=O)CCC(=O)Nc1nccs1)c1cccc(C)c1 (configuration not stated)	-5	-2	5	9.6*	7	7
CCOc1ccc2nc(NC(=O)CSc3nnc(-c4ccncc4)n3Cc3ccco3)sc2c1	/	/	7	/	-9	/
CN(C)S(=O)(=O)c1ccc(NC(=O)C(=O)Nc2ccc3c(c2)OCCO3)cc1	/	/	6	/	2	/
c1ccc(-c2nnc(-c3ccco3)o2)cc1	21	0	12	1	19	-3
CN(C)CCCCN1CCc2c(n(C)c3ccccc23)C1=O	/	/	50*	/	-26	/
SMILES	SKN-1 inh	PG9 Ab binder	PGE2 EP2 inh	RAM inhibit	EP2 mod	NR1D1 modulator
CCOc1ccccc1NC(=O)CSc1nnc(-c2ccncc2)o1	-1	0	/	/	/	-2
CC1=CC(=O)c2c(O)ccc(O)c2C1=O	/	/	84*	5	-51	/
CCn1c(COc2ccccc2)nnc1SCC(=O)Nc1ccc(OC)cc1	/	/	11	/	-8	/
CCCc1cc(=O)n2[nH]c(-c3ccc(Br)cc3)cc2n1	-24	8	10	4	8	1
Cc1ccc(/C=C/c2ccc3cccc(O)c3n2)s1	35*	0	/	/	/	2
O=C(/C=C/c1ccccc1)Nn1cnnc1	35*	4	8	1	1	-2
N#CCSc1nc2cc(C(=O)N3CCCC3)ccc2c(=O)n1Cc1ccccc1	16	-1	10	3	-6	-4
COc1cccc(/C=C/c2ccc3cccc(O)c3n2)c1	17	1	/	/	/	0
Cc1ccc(O)c(-c2cc(C(F)(F)C(F)F)nc(-c3ccccc3)n2)c1	-27	0	10	9.6*	30	0
O=S(=O)(c1ccc(F)cc1)N(CCO)CC(O)Cn1c2ccccc2c2ccccc21 (configuration not stated)	-5	0	12	8.7*	-28	0
O=C(NN1C(=O)/C(=C/C=C/c2ccco2)SC1=S)c1ccncc1	24	-2	7	/	-20	-27
COC(=O)c1sccc1NC(=O)c1c(Cl)cccc1Cl	19	-2	/	/	/	-8
COCCCNC(=O)c1c(NC(=O)c2ccccc2)sc2c1CCCC2	/	/	11	/	65*	/
Cc1cnc(N)nc1-c1ccccc1	19	2	/	/	/	-6
Oc1[nH]c2ccc(Br)cc2c1N=NC(=S)Nc1ccc(F)cc1	12	-1	12	/	-2	4
Cc1nc(Sc2ccccc2)c(C#N)c(C)c1[N+](=O)[O-]	-17	-2	7	/	61*	-2
Nc1nc(-c2ccc3ccccc3c2)cs1	18	1	6	0	-47	-4
COc1ccc(CNn2c(-c3cccs3)nc3ccccc3c2=O)cc1OC	-14	0	9	1	23	10
Brc1ccc(-c2nnc(-c3ccccc3Br)o2)cc1	65*	0	17	1	34	1
COC(=O)c1ccccc1NC(=O)CSc1nnnn1-c1ccc(OC)cc1	/	/	6	/	-22	/
N#C[C@H](c1ccccc1)N1CCCN([C@@H](C#N)c2ccccc2)C1c1ccccc1O (some centres not stated)	/	/	43*	/	4	/
O=C(/C=C/c1ccccc1)/C=C/c1ccccc1	81*	-2	11	-2	-76	2
CCCC(C(=O)NCC1CCCO1)N(Cc1ccccc1)C(=O)CNS(=O)(=O)c1ccccc1 (configuration not stated)	42*	-1	/	/	/	0
O=C(CC12CC3CC(CC(C3)C1)C2)Nc1ccc(N2CCOCC2)cc1	/	/	17	/	-6	/
Brc1ccc(OCc2nc(-c3ccccn3)n[nH]2)cc1	28*	-2	17	2	-5	2
Nc1nonc1C(=O)NCCN=Cc1ccccc1O	-16	-2	15	3	20	-7
Cc1cccc(N=N/C(=C\O)C(=O)c2cccs2)c1	13	-3	7	1	64*	9
